In PubChem BioAssay AID602144 (Vanderbilt Specialized Chemistry Center, 2011):
Where “and” joins values, the source holds several entries; their conditions need not be identical. Equal entries are not always repeated. A number with no mark means an inactive call. Calls of active or inactive are those of the source. No stated cut-off is given here; in the data, active means remaining activity below about 50%; inactive means the rest.

target: Phospholipase D1 (Homo sapiens) (UniProt Q13393); assay: cellular phospholipase D1 activity inhibition – Calu-1 cells, single concentration (AID 602144); settings: cellular PLD1 activity, active compounds read low;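 further: tested at 200 nM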
Sequence (Q13393 whole entry, looked up): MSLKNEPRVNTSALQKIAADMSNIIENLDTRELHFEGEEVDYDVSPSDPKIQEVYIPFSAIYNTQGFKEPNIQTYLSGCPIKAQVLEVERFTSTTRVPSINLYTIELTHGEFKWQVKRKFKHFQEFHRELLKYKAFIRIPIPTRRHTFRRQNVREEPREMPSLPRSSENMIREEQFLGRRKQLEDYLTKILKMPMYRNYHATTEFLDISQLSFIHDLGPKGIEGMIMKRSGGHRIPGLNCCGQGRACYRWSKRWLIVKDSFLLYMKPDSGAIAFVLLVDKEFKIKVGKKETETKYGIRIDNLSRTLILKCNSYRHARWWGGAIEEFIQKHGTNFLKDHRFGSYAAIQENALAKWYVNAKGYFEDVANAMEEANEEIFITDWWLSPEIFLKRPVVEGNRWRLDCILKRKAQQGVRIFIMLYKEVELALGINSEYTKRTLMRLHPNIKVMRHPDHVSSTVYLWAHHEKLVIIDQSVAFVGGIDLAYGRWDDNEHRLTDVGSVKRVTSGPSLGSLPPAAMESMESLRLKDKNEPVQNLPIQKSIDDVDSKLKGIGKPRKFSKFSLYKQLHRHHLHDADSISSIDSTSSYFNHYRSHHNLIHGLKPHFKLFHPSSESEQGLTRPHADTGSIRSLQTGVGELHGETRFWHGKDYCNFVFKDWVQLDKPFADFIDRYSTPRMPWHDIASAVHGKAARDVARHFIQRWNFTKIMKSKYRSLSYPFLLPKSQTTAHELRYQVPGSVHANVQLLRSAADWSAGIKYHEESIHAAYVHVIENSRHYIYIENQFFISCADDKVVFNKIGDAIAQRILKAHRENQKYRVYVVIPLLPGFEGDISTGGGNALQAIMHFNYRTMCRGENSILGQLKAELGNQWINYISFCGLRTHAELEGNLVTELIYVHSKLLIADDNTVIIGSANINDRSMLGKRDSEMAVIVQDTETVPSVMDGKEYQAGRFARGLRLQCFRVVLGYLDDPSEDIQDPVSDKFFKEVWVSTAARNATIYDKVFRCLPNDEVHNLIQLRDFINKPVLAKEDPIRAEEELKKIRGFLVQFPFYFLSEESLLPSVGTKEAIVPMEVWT
Sequence (Q13393 whole entry, looked up): as above

| Structure (SMILES) | remaining activity |
| --- | --- |
| O=C(c1cccc(F)c1)N(CCN1CCC2(CC1)C(=O)NCN2c1cccc(F)c1)C(=O)c1cccc(F)c1 | 93.5% |
| O=C(NCCN1CCC2(CC1)C(=O)NCN2c1ccccc1)C1CCc2ccccc2C1 (stereo not drawn) | 103% and 104% |
| O=C(c1ccc(F)c(F)c1)N1CCC[C@@H]1CN1CCC2(CC1)C(=O)NCN2c1ccccc1 | 93.7% |
| CC(C)[C@@H](CN1CCC2(CC1)C(=O)NCN2c1ccccc1)NC(=O)c1cc2cc(F)ccc2[nH]1 | 6.9% (active) |
| O=C(NCCN1CCC2(CC1)C(=O)N(Cc1ccccc1)c1ccccc12)c1ccc2ccccc2c1 | 98.9% |
| O=C(NCCN1CCC2(CC1)C(=O)NCN2c1ccccc1)c1cc(=O)c2cc(Br)ccc2o1 | 110% |
| C[C@H](CN1CCC2(CC1)C(=O)NCN2c1ccccc1)NC(=O)c1cc(Br)c(Br)o1 | 71.8% |
| O=C(COCc1ccccc1)NCCN1CCC2(CC1)C(=O)NCN2c1cccc(F)c1 | 108% |
| O=C(c1ccc2ccccc2c1)N1CC(N2CCC(n3c(=O)[nH]c4ccccc43)CC2)C1 | 108% |
| C[C@@H](CN1CCC2(CC1)C(=O)NCN2c1ccc(F)c(F)c1)NC(=O)c1cc2cc(F)ccc2[nH]1 | 0% (active) |
| O=C(NCCN1CCC2(CC1)C(=O)NCN2c1ccccc1)c1cnc2ccccc2c1 | 130% |
| O=C(C#Cc1ccccc1)NCCN1CCC2(CC1)C(=O)NCN2c1ccccc1 | 87.1% |
| O=C(NCCN1CCC2(CC1)C(=O)NCN2c1cccc(F)c1)C12CC3CC(CC(C3)C1)C2 | 98.7% |
